The text below walks through data of the supplement of paper PMC13380429.

Assay [1] relates to Vero E6 infected with SARS-CoV-2. The assay can be described thus: morphology score (similarity to uninfected cells); higher = more like uninfected cells. To be noted: 24 h.
For assay [2] the test system is unchanged. Description: SARS-CoV-2 infection rate relative to infected DMSO; higher = more infection, active = 60 or less. To be noted: 24 h.

SMILES strings stand for the structures.

Turning to `CC(=O)/N=c1/[nH]c(C)c(-c2ccc(Cl)c(S(=O)(=O)NCCO)c2)s1` (0.833333 µM), the morphology score in assay [1] was found to be 0.335. In addition, the SARS-CoV-2 infection rate in assay [2] is 104% (inactive).

In assay [1], `CN(C)c1cc(CNCC(C)(C)C)c(O)c2c1C[C@H]1C[C@H]3[C@H](N(C)C)C(O)=C(C(N)=O)C(=O)[C@@]3(O)C(O)=C1C2=O` [omadacycline] (10 µM) yielded a morphology score of 0.179. Besides, the SARS-CoV-2 infection rate in assay [2] was 97.5% (inactive).

The compound `CCOC(=O)Nc1ccc2c(c1)N(C(=O)CCN(CC)CC)c1ccccc1S2` [ethacizin] (10 µM) came in with a morphology score in assay [1] of 0.00909. For the same compound, the SARS-CoV-2 infection rate in assay [2] was 112% (inactive).

`Cc1cc(C(C)(C)C)c(O)c(C)c1CC1=NCCN1` [oxymetazoline] (10 µM) showed a morphology score in assay [1] of 0.233. Besides, the SARS-CoV-2 infection rate in assay [2] was 100% (inactive).

For `Nc1ncnc2c1ncn2[C@@H]1O[C@@H]2COP(=O)(O)O[C@H]2[C@H]1O` [cyclic-AMP] (10 µM), the morphology score in assay [1] was 0.255. Further, the SARS-CoV-2 infection rate in assay [2] was 86.5% (inactive).

As for `CC(=O)SCCC(=O)N1[C@H](C)CCC[C@@H]1C(=O)O` [methiopril] (10 µM), in assay [1], the morphology score worked out at 0.0927. Further, the SARS-CoV-2 infection rate in assay [2] was 102% (inactive).

`CC(C)c1cc(-c2ccc(F)c3ccccc23)nc(N)n1` (10 µM) registered a morphology score in assay [1] of 0.153. Besides, the SARS-CoV-2 infection rate in assay [2] is 108% (inactive).

Compound `CCc1cc2c(cc1CC)CC(NC[C@H](O)c1ccc(O)c3[nH]c(=O)ccc13)C2` [indacaterol] (10 µM) came in with a morphology score in assay [1] of 0.0532. In addition, the SARS-CoV-2 infection rate in assay [2] was 114% (inactive).

Compound `CC(C)NCC(O)c1cc(O)cc(O)c1` (stereo not given) [metaproterenol] (10 µM) showed a morphology score in assay [1] of 0.132. Further, the SARS-CoV-2 infection rate in assay [2] is 104% (inactive).

In assay [1], `Cc1nc(C)c(C)nc1C` [chuanxiongzine] (10 µM) returned a morphology score of -0.146. In assay [2], the SARS-CoV-2 infection rate is 118% (inactive).

Compound `O=C(c1ccc(F)cc1)C1CCN(CCn2c(=O)[nH]c3ccccc3c2=O)CC1` [ketanserin] (10 µM) came in with a morphology score in assay [1] of 0.144. Also, the SARS-CoV-2 infection rate in assay [2] was 106% (inactive).

Consider `CCCCCCCCCCCCCCCCOP(=O)([O-])OCC[N+](C)(C)C` [miltefosine] (0.833333 µM), for which the morphology score in assay [1] came out at 0.182. Moreover, the SARS-CoV-2 infection rate in assay [2] is 94.5% (inactive).

In assay [1], `Cc1ccc(-c2n[nH]c3c2C(c2cccc(O)c2)N(c2ccc(C(=O)O)cc2)C3=O)cc1` (stereo not given) (10 µM) returned a morphology score of 0.169. Moreover, the SARS-CoV-2 infection rate in assay [2] is 91.5% (inactive).

The compound `NCCCNCCCCNCCCN` [spermine] (10 µM) returned a morphology score in assay [1] of 0.0211. The SARS-CoV-2 infection rate in assay [2] is 107% (inactive).

`O=C(Nc1ncc(SCCN2CCCC2)s1)[C@]1(c2ccc(S(=O)(=O)C3CC3)cc2)C[C@H]1C1CCCCC1` (10 µM) yielded a morphology score in assay [1] of 0.767. For the same compound, the SARS-CoV-2 infection rate in assay [2] was 17% (active).

With `CON(C)C(=O)[C@H](O)[C@H](Cc1ccccc1)NC(=O)c1cc2cc(Cl)ccc2[nH]1` (10 µM), the morphology score in assay [1] stood at 0.109. In addition, the SARS-CoV-2 infection rate in assay [2] is 109% (inactive).

`CCOc1ccc(Cc2nccc3cc(OCC)c(OCC)cc23)cc1OCC` [ethaverine] (10 µM) gave a morphology score in assay [1] of 0.2. In assay [2], the SARS-CoV-2 infection rate was 100% (inactive).

For `CNc1nc(-c2ccc3c(N)n[nH]c3c2)cc(N2C[C@@H](C(=O)NC3CCCCC3)CC[C@H]2C)n1` (0.833333 µM), the morphology score in assay [1] was determined as 0.0384. Moreover, the SARS-CoV-2 infection rate in assay [2] is 106% (inactive).

In assay [1], `CCCC[P+](CCCC)(CCCC)Cc1ccc(NC(=O)[C@H](Cc2ccc3ccccc3c2)N/C(=N/C2CCCCC2)NC2CCCCC2)cc1` (10 µM) came in with a morphology score of 0.122. Further, in assay [2], the SARS-CoV-2 infection rate is 92% (inactive).

The compound `CCCCCCCC/C=C\CCCCCCCC(N)=O` [oleamide] (10 µM) had a morphology score in assay [1] of 0.242. The SARS-CoV-2 infection rate in assay [2] is 94.5% (inactive).

`COc1c(Nc2ccc(S(C)(=O)=O)nc2C)ncnc1OC1CCN(C(=O)OC(C)C)CC1` (10 µM): in assay [1], the morphology score is -0.00778. Besides, the SARS-CoV-2 infection rate in assay [2] was 100% (inactive).

With `CC(=O)c1c(O)cc(C)oc1=O` [dehydroacetic-acid] (10 µM), in assay [1], the morphology score stood at 0.121. Further, the SARS-CoV-2 infection rate in assay [2] is 93.5% (inactive).

Regarding `CCCn1c(=O)c2nc(C34CC5CC(CC3C5)C4)[nH]c2n(CCC)c1=O` (10 µM), in assay [1], the morphology score came out at 0.134. For the same compound, the SARS-CoV-2 infection rate in assay [2] is 94% (inactive).

The compound `CCC(CC)[C@H](NC(C)=O)[C@@H]1[C@H](O)[C@@H](C(=O)O)C[C@H]1NC(=N)N` [peramivir] (10 µM) returned a morphology score in assay [1] of 0.00579. For the same compound, the SARS-CoV-2 infection rate in assay [2] is 102% (inactive).

With `O=c1cc(N2CCOCC2)oc2c1ccc1ccccc12` (10 µM), in assay [1], the morphology score amounted to 0.258. Besides, the SARS-CoV-2 infection rate in assay [2] was 110% (inactive).

Take `CN(Cc1ccccc1)C(=O)[C@H](Cc1ccc2ccccc2c1)NC(=O)[C@@H]1C[C@@H](O)CN1C(=O)c1cn(C)c2ccccc12` (10 µM): in assay [1], the morphology score was found to be 0.179. In addition, the SARS-CoV-2 infection rate in assay [2] was 104% (inactive).

Regarding `COc1cccc(N(C)C(=S)Oc2ccc3c(c2)CCCC3)n1` [liranaftate] (10 µM), the morphology score in assay [1] is 0.341. The SARS-CoV-2 infection rate in assay [2] is 94% (inactive).

The compound `Cc1ccc(-c2ccc(F)cc2COc2ccc(CCC(=O)O)cc2)cc1` (10 µM) yielded a morphology score in assay [1] of -0.174. Moreover, in assay [2], the SARS-CoV-2 infection rate was 100% (inactive).

Turning to `CCC/C=C1\OC(=O)C2=C1CCC=C2` [ligustilide] (10 µM), the morphology score in assay [1] worked out at 0.0279. In assay [2], the SARS-CoV-2 infection rate was 108% (inactive).

Compound `CCCc1cc(C)[nH]c(=O)c1CNC(=O)c1cc(-c2ccc(N3CCN(C(C)C)CC3)nc2)cc2c1cnn2C(C)C` (10 µM) gave a morphology score in assay [1] of 0.0705. In addition, the SARS-CoV-2 infection rate in assay [2] is 110% (inactive).

With `COC(=O)Nc1nc2cc(SC(C)C)ccc2[nH]1` [methiazole] (0.833333 µM), in assay [1], the morphology score is -0.254. In addition, the SARS-CoV-2 infection rate in assay [2] is 120% (inactive).

`NCCNC(=O)c1ccc(Cl)cn1` [lazabemide] (10 µM) yielded a morphology score in assay [1] of 0.0341. Moreover, in assay [2], the SARS-CoV-2 infection rate was 106% (inactive).

Turning to `Cc1ccc(C(=O)C(C)CN2CCCCC2)cc1` (stereo not given) [tolperisone] (10 µM), in assay [1], the morphology score worked out at 0.383. Further, the SARS-CoV-2 infection rate in assay [2] is 83.5% (inactive).

As for `CCNC(=O)c1noc(-c2cc(C(C)C)c(O)cc2O)c1-c1ccc(CN2CCOCC2)cc1` (0.833333 µM), the morphology score in assay [1] stood at 0.0632. Also, the SARS-CoV-2 infection rate in assay [2] is 94% (inactive).

In assay [1], `Cc1nn(-c2ccccc2)c(C)c1/C=N/N1CCN(Cc2ccccc2)CC1` (10 µM) yielded a morphology score of 0.00911. Further, the SARS-CoV-2 infection rate in assay [2] was 117% (inactive).

In assay [1], `C=CC[C@]1(O)CC[C@H]2[C@@H]3CCC4=CCCC[C@@H]4[C@H]3CC[C@@]21C` [allylestrenol] (10 µM) yielded a morphology score of 0.0416. Also, the SARS-CoV-2 infection rate in assay [2] was 92.5% (inactive).

Regarding `COc1ccc2nc3[nH]nc(C)c3c(NCCOCCO)c2c1` (10 µM), in assay [1], the morphology score was -0.00598. The SARS-CoV-2 infection rate in assay [2] is 111% (inactive).

The compound `NCCc1ccc(O)c(O)c1` [dopamine] (10 µM) gave a morphology score in assay [1] of -0.112. Further, the SARS-CoV-2 infection rate in assay [2] was 100% (inactive).

`CCOC(=O)Nc1ccc2c(c1)N(C(=O)CN(C)C)c1ccccc1CC2` [tiracizine] (10 µM) gave a morphology score in assay [1] of -0.162. Also, the SARS-CoV-2 infection rate in assay [2] is 111% (inactive).

`Nc1nc(NC2CC2)c2ncn([C@H]3C=C[C@@H](CO)C3)c2n1` (10 µM) had a morphology score in assay [1] of 0.0446. The SARS-CoV-2 infection rate in assay [2] is 102% (inactive).

`Clc1cccc(SC2CCNCC2)n1` [anpirtoline] (10 µM) registered a morphology score in assay [1] of 0.0464. Moreover, the SARS-CoV-2 infection rate in assay [2] was 106% (inactive).

The compound `CCCCCCCCCC(=O)OCCN1CCN(CCCN2c3ccccc3Sc3ccc(C(F)(F)F)cc32)CC1` [fluphenazine-decanoate] (10 µM) came in with a morphology score in assay [1] of -0.147. Also, the SARS-CoV-2 infection rate in assay [2] was 112% (inactive).

Turning to `Clc1ccc(C(Cn2ccnc2)OCc2ccsc2Cl)c(Cl)c1` (stereo not given) [tioconazole] (10 µM), the morphology score in assay [1] is -0.0375. Moreover, the SARS-CoV-2 infection rate in assay [2] is 106% (inactive).

`C[C@]12CC/C(=N\OCCN)C[C@@H]1C(=O)C[C@@H]1[C@@H]2CC[C@]2(C)C(=O)CC[C@@H]12` [istaroxime] (0.833333 µM) returned a morphology score in assay [1] of 0.151. For the same compound, in assay [2], the SARS-CoV-2 infection rate is 102% (inactive).

In assay [1], `CC(C)[C@@H]1C(=O)N(S(C)(=O)=O)[C@@H]2CCN(C(=O)/C=C/CN3CCCCC3)[C@H]21` (10 µM) returned a morphology score of 0.0406. The SARS-CoV-2 infection rate in assay [2] was 106% (inactive).

The compound `COc1cc2c(cc1-c1c(C)noc1C)ncc1[nH]c(=O)n([C@H](C)c3ccccn3)c12` (10 µM) displayed a morphology score in assay [1] of -0.154. For the same compound, the SARS-CoV-2 infection rate in assay [2] was 112% (inactive).

`Cc1cc(NC(=O)C2=C(O)c3ccccc3S(=O)(=O)N2C)no1` [isoxicam] (10 µM): in assay [1], the morphology score is -0.111. For the same compound, the SARS-CoV-2 infection rate in assay [2] is 108% (inactive).

For `Cc1ccccc1C(C(=O)NC1CCCCC1)N(C(=O)Cn1ccnc1C)c1cccc(F)c1` (stereo not given) (10 µM), the morphology score in assay [1] was 0.177. Further, the SARS-CoV-2 infection rate in assay [2] was 108% (inactive).

In turn, `FC(F)(F)c1ccc(/C=C/c2nc(COc3ccc(CCCCn4ccnn4)cc3)co2)cc1` [mubritinib] (10 µM) gave a morphology score in assay [1] of -0.0917. Further, the SARS-CoV-2 infection rate in assay [2] is 96% (inactive).

The compound `COC(=O)CC[C@@H]1N=C(c2ccccn2)c2cc(Br)ccc2-n2c(C)cnc21` [remimazolam] (10 µM) had a morphology score in assay [1] of 0.132. Also, the SARS-CoV-2 infection rate in assay [2] was 95% (inactive).
